Holding throughout (experiment): Primary qHTS to identify gynecologic anti-cancer compounds using libraries of approved drugs and bioactive compounds (AID 1345084); further: nearly all actives have a fitted effect of over 55% in size
One test has as its system C33A. The following applies: Gynecologic cancer cell panel viability, ATPlite luminescence, 48 h; series mostly up to 57.5 µM. In short, it runs like this:
(§1)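 Cell viability after 48 h drug treatment, ATPlite luminescence readout; five doses.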
In general terms: In ATP-based viability assays light output follows the ATP content of the culture.

In another test the test system is CAOV3. The following applies: Gynecologic cancer cell panel viability, ATPlite luminescence, 48 h; series mostly up to 57.5 µM. In short, it runs like this: as §1
The next test relates to CASKI. The following applies: Gynecologic cancer cell panel viability, ATPlite luminescence, 48 h; series mostly up to 57.5 µM. Put shortly:
as §1

Another test relates to Es-2. The following applies: Gynecologic cancer cell panel viability, ATPlite luminescence, 48 h; series mostly up to 57.5 µM. Put shortly: as §1
The test system of the next test is HeLa. The note with it: Gynecologic cancer cell panel viability, ATPlite luminescence, 48 h; series mostly up to 57.5 µM. Put shortly: as §1
The test system of the next test is Hek293T. The note with it: Gynecologic cancer cell panel viability, ATPlite luminescence, 48 h, control line for the selectivity index; series mostly up to 57.5 µM. Put shortly:
as §1

The subject of a further test is JEG-3. The note with it: Gynecologic cancer cell panel viability, ATPlite luminescence, 48 h; series mostly up to 57.5 µM. Put shortly: as §1

Here are results for 36 compounds from PubChem BioAssay (NCATS).

Inconclusive results are not listed. The source made the active and inactive calls. The call rests on the fitted dose curve; in most records, active means well fitted cell-killing curve with a large enough effect; inconclusive means small, poorly fitted or top-dose-only effect, or effect the other way; inactive means flat fitted curve, though single readings scatter.
Potency means the concentration at half of the fitted maximal effect.

With `CC[C@H]1CN(c2nc(N)c(C(N)=O)nc2Cl)CCN1C1CCN(Cc2ccc(Cl)cc2)CC1`, the Potency result in the test on C33A, in the test with CAOV3, in the test with CASKI, with Es-2, in the test on HeLa and in the test on Hek293T was “inactive” each time. Also, the Potency result with JEG-3 was “inactive”.

On to `NS(=O)(=O)c1ccc(NC(=O)Nc2ccc(F)cc2)cc1`, for which the Potency result in the test on C33A, in the test with CAOV3, in the test on CASKI, in the test with Es-2, in the test with HeLa and in the test with Hek293T was “inactive” throughout. In addition, in the test on JEG-3, the Potency result was “inactive”.

Consider `C[C@@H]1CC[C@]2(C(=O)O)CC[C@]3(C)C(=CCC4[C@@]5(C)CC[C@H](O)[C@](C)(C(=O)O)C5CC[C@]43C)C2[C@]1(C)O` (stereo partly drawn), for which the Potency result with C33A, with CAOV3, in the test with CASKI, in the test on Es-2, in the test with HeLa and in the test on Hek293T was “inactive” throughout. Besides, the Potency entry in the test with JEG-3 was “inactive”.

Regarding `COc1ccc(CCc2nc3cc(-c4c(C)noc4C)ccc3n2CC(C)N2CCOCC2)cc1Cl` (stereo not drawn), the Potency entry in the test on C33A, with CAOV3, in the test on CASKI, with Es-2, in the test with HeLa and with Hek293T was “inactive” in each case. Besides, the Potency entry in the test on JEG-3 was “inactive”.

As for `CNc1cccc(CCOc2ccc3c(c2)CN(CC(F)(F)F)C(=O)[C@H](CC(=O)O)C3)n1`, the Potency entry in the test on C33A, in the test on CAOV3, in the test with CASKI, in the test on Es-2, with HeLa and in the test with Hek293T was “inactive” throughout. In addition, the Potency entry with JEG-3 was “inactive”.

For the compound `O=C(NC[C@H]1CN(c2ccc(N3CCOCC3=O)cc2)C(=O)O1)c1ccc(Cl)s1`, the Potency entry in the test with C33A, with CAOV3, in the test on CASKI, in the test with Es-2, with HeLa and in the test on Hek293T was “inactive” each time. The Potency entry in the test on JEG-3 is “inactive”.

Take `CC(C)(C)[C@H](NC(=O)c1ccc(N)c(Cl)c1)C(=O)N1CCC[C@H]1C(=O)N[C@H](C#N)CC(=O)O`: the Potency entry in the test with C33A, in the test with CAOV3, with CASKI, in the test on Es-2, in the test with HeLa and with Hek293T was “inactive” each time. Moreover, the Potency result with JEG-3 is “inactive”.

Take `CC[C@@H](Nc1c(Nc2cccc(C(=O)N(C)C)c2O)c(=O)c1=O)c1cc(C(C)C)co1`: the Potency result in the test on C33A, with CAOV3, with CASKI, in the test on Es-2, in the test with HeLa and with Hek293T was “inactive” throughout. Also, in the test on JEG-3, the Potency entry is “inactive”.

As to `C#CCOc1ccc2c(c1)c(-c1ccc(C(C)C)cc1)nc(=O)n2C(C)C`, the Potency entry in the test on C33A, in the test on CAOV3, with CASKI, in the test with Es-2, in the test with HeLa and in the test on Hek293T was “inactive” each time. The Potency entry in the test with JEG-3 is “inactive”.

Regarding `COc1ccc(C2(N(C)C(=O)c3ccc(NC(=O)c4ccco4)cc3)CCOCC2)cc1`, the Potency entry with C33A, with CAOV3, in the test on CASKI, in the test on Es-2, with HeLa and in the test on Hek293T was “inactive” in each case. For the same compound, the Potency entry in the test with JEG-3 is “inactive”.

On to `Cc1nc(C#Cc2ccnc(Cl)c2)c(C)n1-c1ccc(OC(F)(F)F)cc1`, for which the Potency result with C33A, in the test with CAOV3, in the test on CASKI, with Es-2, in the test on HeLa and in the test with Hek293T was “inactive” throughout. For the same compound, in the test with JEG-3, the Potency result was “inactive”.

In the case of `CC1(C)OC[C@H](NC(=O)Nc2ccc(Br)cc2Br)[C@H](c2ccccc2)O1`, the Potency result in the test with C33A, in the test on CAOV3, with CASKI, in the test with Es-2, in the test on HeLa and in the test with Hek293T was “inactive” each time. Besides, the Potency entry in the test on JEG-3 is “inactive”.

As for `O=c1[nH]c2ccc(C#CCN3CCC(Cc4ccccc4)CC3)cc2[nH]1`, the Potency result in the test with C33A, with CAOV3, in the test with CASKI, with Es-2, in the test with HeLa and in the test with Hek293T was “inactive” each time. In addition, in the test on JEG-3, the Potency entry is “inactive”.

Take `CCCOc1ccc(S(=O)(=O)N2CCN(CCO)CC2)cc1-c1nc2c(CCC)cn(CC)c2c(=O)[nH]1`: the Potency entry in the test with C33A, with CAOV3, in the test with CASKI, in the test on Es-2, with HeLa and in the test on Hek293T was “inactive” throughout. Moreover, the Potency result in the test with JEG-3 is “inactive”.

On to `O=C(Nc1ccc(N(Cc2ccsc2)C(=O)Cn2nnc3ccccc32)cc1)C1CC1`, for which the Potency entry with C33A, in the test with CAOV3, in the test on CASKI, with Es-2, in the test on HeLa and with Hek293T was “inactive” throughout. The Potency entry with JEG-3 is “inactive”.

In the case of `C=C1C(=O)O[C@@H]2/C=C(\CO)CC/C=C(\CO)[C@H](OC(C)=O)C(OC(=O)C(C)CC)C12` (stereo partly drawn), the Potency result in the test on C33A, in the test on CAOV3, in the test on CASKI, with Es-2, in the test on HeLa and with Hek293T was “inactive” each time. Also, the Potency entry in the test on JEG-3 was “inactive”.

`C=C(COC(=O)C(O)C(O)CN)C12OC1C1(C)C(=CC2=O)C(O)C(O)CC1C` (stereo not drawn): the Potency result in the test with C33A, in the test on CAOV3, in the test with CASKI, in the test with Es-2, with HeLa and with Hek293T was “inactive” each time. Also, in the test on JEG-3, the Potency entry is “inactive”.

Turning to `CC(C)n1c(=O)c(C(=O)NC2CC3CCC(C2)N3C[C@@H](O)CN(C)S(C)(=O)=O)cc2ccccc21` (stereo partly drawn), the Potency result in the test with C33A, with CAOV3, in the test with CASKI, in the test on Es-2, in the test on HeLa and in the test with Hek293T was “inactive” in each case. In the test on JEG-3, the Potency result was “inactive”.

For `Cc1cc(C(=O)Nc2cc(Nc3ccc4c(/C=C/c5ccccn5)n[nH]c4c3)ccc2F)n(C)n1`, the Potency entry in the test on C33A, with CAOV3, with CASKI, with Es-2, with HeLa and with JEG-3 was “inactive” throughout.

For `COc1nc2ccc(Br)cc2cc1[C@@H](c1ccccc1)[C@@](O)(CCN(C)C)c1cccc2ccccc12`, the Potency entry in the test with C33A, in the test on CAOV3, in the test on CASKI, in the test on Es-2, in the test with HeLa and in the test with JEG-3 was “inactive” in each case.

On to `NS(=O)(=O)c1ccc(N2CCN(CC[C@@H]3OCCc4ccccc43)CC2)cc1`, for which the Potency result with C33A, with CAOV3, with CASKI, in the test on Es-2, in the test on HeLa and in the test with Hek293T was “inactive” each time. For the same compound, in the test on JEG-3, the Potency entry was “inactive”.

Take `COc1ccccc1-c1ccc(-c2cn(C(=O)N3CCCCC3Cc3ccccc3)nn2)cc1` (stereo not drawn): the Potency entry in the test on C33A, in the test with CAOV3, in the test on CASKI, in the test with Es-2 and with JEG-3 was “inactive” throughout.

For the compound `Nc1nc(Cl)nc2c1ncn2C1OC(CO)C(O)C1F` (stereo not drawn), the Potency entry in the test with C33A and with HeLa was “inactive” each time. The figures for the Potency in the test on CAOV3 and in the test on CASKI were 0.631 µM (active) and 3.98 µM (active), respectively.

As for `COc1ccc2nc3n[nH]c(C)c3c(NCCOCCO)c2c1`, the Potency result in the test with C33A, in the test on CAOV3, with CASKI, in the test with Es-2, in the test with Hek293T and in the test with JEG-3 was “inactive” in each case.

In the case of `C[C@@H]1CCCN1CCc1cc2cc(-c3ccc(C#N)cc3)ccc2o1`, the Potency result with C33A, in the test on CAOV3, in the test on CASKI, in the test with Es-2, in the test with HeLa and in the test on JEG-3 was “inactive” throughout.

Take `O=C(NCCCNc1nc(Nc2cccc(CN3CCOCC3)c2)ncc1C1CC1)C1CCC1`: the Potency result with C33A, in the test with CASKI, with Es-2, with Hek293T and with JEG-3 was “inactive” in each case. Moreover, the Potency with CAOV3 was 11.2 µM (active).

In the case of `Cc1c(C2=CCN(C(=O)N(C)C(C)C)CC2)nnn1-c1cccnc1F`, the Potency result in the test with C33A, in the test on CAOV3, with CASKI, in the test with Es-2, with Hek293T and with JEG-3 was “inactive” throughout.

Consider `Cn1ncc(Cl)c1-c1cc(C(=O)N[C@H](CN)Cc2ccc(F)c(F)c2)oc1Cl`, for which the Potency with C33A was 2.24 µM (active); in the test with CASKI it was 3.98 µM (active). Moreover, the Potency entry in the test with CAOV3, with Es-2, in the test on HeLa and in the test on JEG-3 was “inactive” throughout.

In the case of `COc1ccc([C@H]2OC[C@H]3O[C@@H](O[C@H]4[C@@H]2NC[C@@H]4O)[C@H](O)[C@H]3O)cc1`, the Potency in the test with C33A is 7.08 µM (active); in the test on CAOV3, 2.82 µM (active); in the test on CASKI, 5.01 µM (active); with Es-2 it was 4.47 µM (active); with Hek293T, 3.16 µM (active); in the test on JEG-3, 5.01 µM (active).

Take `CC(C)OC(=O)N1CCC(Oc2ncnc3c2cnn3-c2ccc(S(C)(=O)=O)cc2F)CC1`: the Potency entry in the test on C33A, in the test with CAOV3, with CASKI, with Es-2, in the test with HeLa and in the test on JEG-3 was “inactive” in each case.

Regarding `C#CC(=O)N(c1ccc(OC)cc1OC)C(C(=O)NCC(=O)OCC)c1cccs1` (stereo not drawn), the Potency in the test with C33A was 5.01 µM (active); in the test with CAOV3, 1.78 µM (active); with CASKI, 22.4 µM (active); with Es-2 it was 1.41 µM (active); with JEG-3, 15.8 µM (active).

With `C=C1CC2[C@@]3(C)C=CC(=O)C(C)(C)C3=C(O)C(=O)[C@@]2(C)C2(C(=O)OC)C(=O)C(C)OC(=O)[C@@]12C` (stereo partly drawn), the Potency result with C33A, with CAOV3, with CASKI, in the test with Es-2 and in the test on JEG-3 was “inactive” in each case.

As for `Nc1nccc(-c2c(-c3ccc(F)cc3)ncn2C2CCCCC2)n1`, the Potency entry with C33A, in the test with CAOV3, in the test with CASKI, in the test with Es-2, in the test with HeLa and in the test with JEG-3 was “inactive” each time.

As for `c1ccc(-c2ccc(CNc3nc(-c4ccccn4)nnc3-c3ccccc3)cc2)cc1`, the Potency in the test on C33A was 12.6 µM (active); in the test on CAOV3, 8.91 µM (active); with CASKI, 11.2 µM (active); in the test on Es-2, 17.8 µM (active). Further, in the test with JEG-3, the Potency entry is “inactive”.

Consider `O=C(CNC(=O)c1cccc(C(F)(F)F)c1)N[C@@H]1CCN(Cc2ccc(Cl)cc2)C1`, for which the Potency result in the test with C33A, with CAOV3, in the test on CASKI, in the test with HeLa, in the test with Hek293T and with JEG-3 was “inactive” in each case.

Take `C=C(C(=O)O[C@H]1C/C(C)=C/CC/C(CO)=C/[C@H]2OC(=O)C(=C)[C@H]12)C(O)CO` (stereo partly drawn): the Potency result in the test with C33A, in the test with CAOV3, with CASKI, in the test with HeLa and in the test on Hek293T was “inactive” throughout.
